Measured values from PubChem BioAssay AID1626 (SRMLSC, 2009).
The campaign covered roughly 220,000 compounds. About 2,000 (0.91%) were called active. Inconclusive results (about 2%) are left out. Not all results are given here. Results with a measured potency or affinity are listed apart. Unmarked numbers belong to inactive results. Cut-off read from the data, not from the text of the source: inconclusive = inhibition above about 80% without an active follow-up result; inactive = below that; test concentration not stated here.

Test: M. tuberculosis H37Rv growth inhibitors, H37Rv strain (AID 1626);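 note: bacteria incubated seven days before Alamar blue readout; 0% = bacteria only wells and 100% = bacteria with antibiotic wells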
Settings: hits give high values, concentration not given here
In the case of `Cc1ccc(-c2cc(C(=O)N/N=C/c3c(C)nn(C)c3C)c3ccccc3n2)c(C)c1`, the inhibition is reported as -2.59%. In the case of `CCCc1nnc2n1N=C(c1ccc([N+](=O)[O-])cc1)CS2`, the inhibition is reported as 3%. `Cc1cccc(NC(=O)c2ccc([N+](=O)[O-])s2)c1C` showed an inhibition of 53.1%. `Cc1cccc(C(=O)Nc2nnc(-c3ccncc3)o2)c1` gave an inhibition of 62.6%. With `Cn1nnc(NC(=O)c2ccc3ccccc3c2)n1` the inhibition was 0.14%. Compound `Cc1cccc(C)c1NC(=O)c1ccc([N+](=O)[O-])s1` has an inhibition of 11.5%. Compound `O=C(Nc1nnc(-c2ccco2)o1)c1cccc(N2C(=O)CCC2=O)c1` has an inhibition of 2.38%. In the case of `O=C(COc1ccccc1)Nc1nnc(-c2ccco2)o1`, the inhibition is reported as -3.85%. In the case of `O=C(Cc1ccccc1)Nc1nnc(-c2ccco2)o1`, the inhibition is reported as 1.37%. Work on `O=C(Nc1ccncc1)c1ccc2ccccc2c1` yielded an inhibition of 1.37%. `COc1ccc(OC)c2c(C)cc(N3CCN(C(=O)c4ccc(F)cc4)CC3)nc12` gave an inhibition of 8.6%. For `O=C(/C=C/c1ccco1)Nc1ccccc1N1CCCCC1`, the inhibition was 10.2%. `Cc1c(NC(=S)N/C(=N/S(=O)(=O)c2ccc(Cl)cc2)c2ccccc2)c(=O)n(-c2ccccc2)n1C` gave an inhibition of 3.87%. With `Cc1ccc(S(=O)(=O)Nc2cccc(C(=O)Nc3cc(C)ccn3)c2)cc1` the inhibition was 7.87%. `Cc1ccc(C2=NC3(CCCCCC3)NC2=S)cc1` showed an inhibition of 7.91%. In the case of `Cc1ccc(Cl)cc1-c1ccc(C=Nc2ccc(N3CCOCC3)cc2)o1`, the inhibition is reported as 9.51%. With `Clc1cccc(-c2ccc(C=Nc3ccc(N4CCOCC4)cc3)o2)c1` the inhibition was 32.1%. Work on `COc1cccc(CN2CCCCC2C(=O)O)c1` (stereo unspecified) yielded an inhibition of -3.4%. Work on `Clc1cccc(-c2nc(NCCCN3CCOCC3)c3ccccc3n2)c1` yielded an inhibition of 15%. With `Clc1ccc(-c2nc(NCCN3CCOCC3)c3ccccc3n2)cc1` the inhibition was 11.1%. In the case of `COc1ccc(-c2nn(-c3ccccc3C)cc2CNC(C)c2cn(C)nc2C)cc1F` (stereo unspecified), the inhibition is reported as -2.3%. In the case of `COc1ccc(NC(=O)CSc2nnc(Cn3c(=O)sc4ccccc43)n2C)cc1OC`, the inhibition is reported as -2.38%. Compound `CCOC(=O)c1sc2nc(Cc3ccc(Cl)cc3)[nH]c(=S)c2c1C` has an inhibition of 62.6%. Work on `CCOC(=O)c1sc2nc(C)n(N)c(=O)c2c1C` yielded an inhibition of 3.43%. For `CCC(=NCc1ccc2c(c1)OCO2)c1c(O)n(C)c(=O)n(C)c1=O`, the inhibition was -0.05%. With `Clc1cccc(Cl)c1/C=N/Nc1c(Cl)cncc1Cl` the inhibition was -5.97%. `COc1ccc(/C=C2\C(=O)c3ccccc3OC2c2ccccc2)cc1` (stereo unspecified) showed an inhibition of 0.26%. For `Cc1ccc(N=Cc2ccc[nH]2)c(O)c1`, the inhibition was -2.8%. With `O=C(N/N=C/c1ccc[nH]1)c1ccccc1O` the inhibition was -6.87%. With `Cc1ccc(CCSc2ccc(F)cc2)cn1` the inhibition was 0.68%. In the case of `CN1CCN(Cc2ccc(-c3ccc(Cl)cc3)o2)CC1`, the inhibition is reported as 4.34%. Work on `O=C(O)CCc1ccc(-c2ccc(Cl)cc2)o1` yielded an inhibition of 62.7%. Compound `O=C(COCC(=O)N1CCOCC1)N1CCOCC1` has an inhibition of -0.86%. `COc1ccc(OC)c(-n2nnnc2SCC(=O)Nc2nc(C)c(C)s2)c1` showed an inhibition of -6.27%. With `COc1ccc(C(=O)Nc2ccccc2Cc2ccccc2)c(OC)c1` the inhibition was 12.6%. `C=CCOC(=O)c1ccc(-n2cnc(C)n2)nc1` showed an inhibition of 34.4%. In the case of `CCOCCOC(=O)c1ccc(-n2cnc(C)n2)nc1`, the inhibition is reported as 1.52%. In the case of `CC(C)CN1CCN(Cc2ccc(Oc3ncccn3)cc2)CC1CCO` (stereo unspecified), the inhibition is reported as -12.7%. `Cc1cccc(NC(=O)COC(=O)c2ccc([N+](=O)[O-])o2)c1C` showed an inhibition of -1.87%. `O=C(Nc1ccc2oc(-c3cccnc3)nc2c1)c1ccco1` showed an inhibition of -0.84%. In the case of `O=C(Nc1ccc2oc(-c3cccnc3)nc2c1)c1ccc(Br)o1`, the inhibition is reported as -4.68%. `COc1cc(NC(=O)c2ccc([N+](=O)[O-])o2)ccc1NC(=O)c1cccs1` showed an inhibition of 11.9%. Compound `Cc1ccc(CNC(=O)c2ccc(Br)o2)cc1` has an inhibition of 6.85%. `O=C(NCc1cccnc1)c1ccc([N+](=O)[O-])o1` showed an inhibition of 9.87%. `Cc1ccccc1NC(=O)c1ccc([N+](=O)[O-])o1` showed an inhibition of -5.26%. For `O=C(Nc1cccc(NC(=O)c2cccs2)c1)c1ccco1`, the inhibition was -1.16%. In the case of `O=C(NCCCN1CCOCC1)C(C(=O)NCCCN1CCOCC1)c1ncc(C(F)(F)F)cc1Cl`, the inhibition is reported as -6.54%. For `O=C1CC(C(=O)O)S/C(=N\N=C\c2ccc(Br)cc2)N1` (stereo unspecified), the inhibition was -6.35%. In the case of `COc1cccc(OC)c1C(=O)NNC(=O)c1ccc(F)cc1`, the inhibition is reported as -2.49%. `COc1ccccc1CN1C[C@@H]2C[C@@H](c3cccc(C)c3)N3CCC[C@@]23C1=O` showed an inhibition of 4.89%. In the case of `CCN(CC)S(=O)(=O)c1ccc(N/N=C(\C)c2ccc3c(c2)OCO3)c([N+](=O)[O-])c1`, the inhibition is reported as 2.18%. `NC(=O)N/N=C/c1coc2ccc(O)cc2c1=O` showed an inhibition of -3.42%. Compound `Cc1ccnc(NC(=O)c2ccc([N+](=O)[O-])o2)c1` has an inhibition of 5.02%. Compound `Cc1cccnc1NC(=O)c1ccc([N+](=O)[O-])o1` has an inhibition of 2.32%. `NS(=O)(=O)c1ccc(O)c(NC(=O)c2ccc([N+](=O)[O-])o2)c1` showed an inhibition of -1.93%. Compound `Cc1cc(C)nc(NC(=O)c2ccc([N+](=O)[O-])o2)n1` has an inhibition of -5.31%. With `Cc1cccc(NC(=O)c2ccc([N+](=O)[O-])o2)n1` the inhibition was 3.18%. `O=C(Nc1ncccn1)c1ccc([N+](=O)[O-])o1` gave an inhibition of 0.82%. For `C=CCNC(=O)c1ccc2c(c1)S(=O)(=O)c1ccccc1C2=O`, the inhibition was -9.32%. With `COc1cc(C(=O)N2CCN(c3ccccc3)CC2)c([N+](=O)[O-])cc1OC` the inhibition was 3.88%. `CN(C)c1ccc(CC(=O)c2nc3ccccc3s2)cc1` showed an inhibition of -5.99%. `CCCSc1nnc(NC(=O)Nc2ccc(F)cc2)s1` gave an inhibition of 17%. Compound `O=C(NCC1CCCN(Cc2cccc(C(F)(F)F)c2)C1)c1ccc(F)cc1` (stereo unspecified) has an inhibition of -2.43%. `Cn1cc(/C=C(\C#N)C(=O)Nc2ncc(Cc3cccc(Cl)c3)s2)c2ccccc21` showed an inhibition of 4.07%. With `Cn1cc(/C=C(\C#N)C(=O)Nc2ncc(Cc3ccc(Cl)cc3)s2)c2ccccc21` the inhibition was 1.97%. `COC(C/C=C/[C@H](O)[C@H](C)OCc1ccccc1)OC` gave an inhibition of -0.67%. With `O=c1[nH]c(O)c(N=Nc2ccc([N+](=O)[O-])cc2)c(=O)[nH]1` the inhibition was -0.55%. Compound `O=[N+]([O-])c1ccc(N=Nc2ccc(O)cc2O)cc1` has an inhibition of 5.58%. In the case of `COC(=O)CCC(=O)N1CCc2cc(S(=O)(=O)N3CCN(c4ccccc4Cl)CC3)ccc21`, the inhibition is reported as 3.32%. `CN(C)c1ccc(C(=S)N2CCCCC2)cc1Br` gave an inhibition of 6.15%. For `Cc1cccc(N=c2c([N+](=O)[O-])nn(-c3ccc(Cl)cc3)n2O)c1`, the inhibition was 36.6%. Compound `Cc1ccc(CN=c2c([N+](=O)[O-])nn(-c3cccc(C)c3)n2O)cc1` has an inhibition of -1.44%. `Cc1cc(C)cc(N=c2c([N+](=O)[O-])nn(-c3ccc(Cl)cc3)n2O)c1` showed an inhibition of 48.3%. `O=[N+]([O-])c1nn(-c2cccc(Cl)c2)n(O)c1=NCc1cccnc1` showed an inhibition of 6.16%. Compound `O=C(CCC1CCCN(Cc2ccc3c(c2)OCCO3)C1)NCc1ccccc1F` (stereo unspecified) has an inhibition of -11.3%. `CCCNC(=O)NC(=O)CSc1ccc2c(c1)OCCO2` showed an inhibition of 5.15%. `O=C(Nc1cc(C(F)(F)F)ccc1Cl)C1CCN(c2nnc(-n3cccc3)s2)CC1` showed an inhibition of -3.21%. Compound `O=C(C1CCCN(c2nnc(-n3cccc3)s2)C1)N1CCN(c2ccccc2)CC1` (stereo unspecified) has an inhibition of 63.1%. In the case of `O=C(C1CCN(c2nnc(-n3cccc3)s2)CC1)N1CCOCC1`, the inhibition is reported as 0.74%. Work on `O=C(NCCCN1CCc2ccccc2C1)C1CCN(c2nnc(-n3cccc3)s2)CC1` yielded an inhibition of -4.77%. Work on `COc1ccc(CN2C(=O)NC(=O)/C(=C\c3ccco3)C2=O)cc1` yielded an inhibition of -5.87%. For `O=C(O)c1cc([N+](=O)[O-])cc2c1nnn2O`, the inhibition was -1.94%. For `COc1ccccc1Oc1ccc(N/C=C/C(=O)C(C)(C)C)cc1`, the inhibition was -4.81%. In the case of `CCOC(=O)c1ccc(N/C=C\C(=O)c2cccc(OC)c2)cc1`, the inhibition is reported as 94.8%. `Cc1ccc(N/C=C/C(=O)C(C)(C)C)c(O)c1` showed an inhibition of -0.76%. Work on `COc1ccc(N/C=C/C(=O)c2ccc(OC)c(OC)c2)cc1` yielded an inhibition of 47%. For `CCOc1ccccc1N/C=C/C(=O)C(C)(C)C`, the inhibition was 4.06%. Compound `COc1cccc(Oc2ccc(N/C=C/C(=O)C(C)(C)C)cc2)c1` has an inhibition of 1.22%. Work on `COc1cc(C(=O)Nc2ccc3c(c2)OCCO3)ccc1OC(C)C` yielded an inhibition of -2.6%. Compound `CCOC(=O)c1ccc(NC(=O)Nc2ccc(OC)c(OC)c2)cc1` has an inhibition of -4.38%. With `COc1ccccc1N(C(=O)c1snc(C(N)=O)c1N)C(C(=O)NCCC(C)C)c1ccco1` (stereo unspecified) the inhibition was -1.7%. In the case of `COc1ccc(C(=O)NC(=O)Nc2ncccc2C)cc1`, the inhibition is reported as -9.06%. `O=C(N/N=C1\C(=O)c2cccc3cccc1c23)c1ccc(O)cc1` gave an inhibition of 20.7%. `N#C/C(=C\c1c(Cl)cccc1Cl)c1nn(-c2ccccc2)c(-n2cccc2)c1C#N` showed an inhibition of -1.88%. Compound `O=S(=O)(NCc1cccnc1)c1ccc(Cl)c(Cl)c1` has an inhibition of -0.1%. `CCOC(=O)c1c(-c2ccccc2)csc1NC(=O)CSc1nncs1` gave an inhibition of 4.86%.
